In PubChem BioAssay AID1159580 (chemical genetic matrix, 2015):
Values joined by “and” are separate entries in the source; they are usually repeats but may differ in a detail not shown here. Identical values can stand only once. The whole screen tested about 5,500 compounds, of which about 2,000 (36%) were called active. Inconclusive results (about 18%) are left out. No stated cut-off is given here; in the data, active means normalized growth mostly below about 0.91 (no sharp cut-off); inconclusive means no clear call, values can overlap the other calls; inactive means mostly above about 0.92. The list shows a part of the results.

Assay: chemical genetic growth profiling, strain panel (AID 1159580);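 further: tested at 20 µM; growth read once vehicle control cultures reached saturation at 30 °C; 1 = growth at the plate median or of vehicle wells; lower values mean less growth of the strain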
Settings: S. cerevisiae deletion strains, growth OD

Measured: normalized growth

C[C@]12CCC3c4ccc(OS(=O)(=O)O)cc4CCC3C1CC[C@H]2O (some centres undefined)
inactive: locus YAL013W, strain DEP1, hits give low values 0.998 | locus YAL021C, strain ccr4, hits give low values 0.986 | locus YAL026C, strain drs2, hits give low values 0.973 | locus YAL030W, strain snc1, hits give low values 1 | locus YBL061C, strain skt5, hits give low values 0.969 | locus YBR009C, strain hhf1, hits give low values 1.04 | locus YBR021W, strain FUR4, hits give low values 0.983 | locus YBR023C, strain chs3, hits give low values 0.966 | locus YBR171W, strain sec66, hits give low values 0.983 | locus YBR229C, strain ROT2, hits give low values 0.988 | locus YBR231C, strain swc5, hits give low values 0.993 | locus YBR279W, strain paf1, hits give low values 0.978 | locus YCL011C, strain gbp2, hits give low values 0.961 | locus YCL016C, strain dcc1, hits give low values 0.948 | locus YCL029C, strain bik1, hits give low values 0.99 | locus YCL061C, strain MRC1, hits give low values 0.975 | locus YCL069W, strain vba3, hits give low values 0.985 | locus YCR088W, strain abp1, hits give low values 0.983 | locus YDL005C, strain med2, hits give low values 0.984 | locus YDL035C, strain GPR1, hits give low values 0.991 | locus YDL040C, strain nat1, hits give low values 0.985 | locus YDL074C, strain BRE1, hits give low values 1.02 | locus YDL101C, strain DUN1, hits give low values 0.996 | locus YDL134C, strain PPH21, hits give low values 0.978 | locus YDL185W, strain tfp1, hits give low values 0.99 | locus YDL192W, strain arf1, hits give low values 0.987 | locus YDR001C, strain nth1, hits give low values 0.974 | locus YDR069C, strain doa4, hits give low values 0.981 | locus YDR101C, strain arx1, hits give low values 0.988 | locus YDR137W, strain rgp1, hits give low values 0.955 | locus YDR150W, strain NUM1, hits give low values 0.997 | locus YDR159W, strain sac3, hits give low values 0.984 | locus YDR162C, strain NBP2, hits give low values 0.986 | locus YDR195W, strain ref2 0.97 | locus YDR297W, strain sur2, hits give low values 0.986 | locus YDR318W, strain mcm21, hits give low values 0.986 | locus YDR334W, strain swr1, hits give low values 0.968 | locus YDR335W, strain msn5, hits give low values 0.968 | locus YDR388W, hits give low values 0.986 | locus YDR392W, strain spt3, hits give low values 0.907 | locus YDR502C, strain sam2, hits give low values 0.986 | locus YEL003W, strain gim4, hits give low values 1 | locus YEL037C, strain rad23, hits give low values 0.989 | locus YEL061C, strain CIN8 (second series), hits give low values 0.981 | locus YEL061C, strain CIN8, hits give low values 0.996 | locus YER015W, strain faa2, hits give low values 0.986 | locus YER016W, strain bim1, hits give low values 0.942 | locus YER110C, hits give low values 0.978 | locus YER111C, strain swi4, hits give low values 0.965 | locus YER155C, strain BEM2 (second series), hits give low values 1 | locus YER155C, strain BEM2, hits give low values 0.994 | locus YER167W, strain BCK2, hits give low values 0.987 | locus YFR010W, strain ubp6, hits give low values 0.998 | locus YGL078C, strain dbp3, hits give low values 0.986 | locus YGL086W, strain mad1, hits give low values 0.988 | locus YGL167C, strain pmr1, hits give low values 0.973 | locus YGL173C, strain kem1, hits give low values 0.999 | locus YGL227W, strain vid30, hits give low values 0.981 | locus YGL240W, strain doc1, hits give low values 1.01 | locus YGL248W, strain PDE1, hits give low values 0.997 | locus YGL253W, strain hxk2, hits give low values 0.953 | locus YGR078C, strain PAC10, hits give low values 1.01 | locus YGR135W, strain pre9, hits give low values 0.96 | locus YGR229C, strain SMI1, hits give low values 1.01 | locus YGR252W, strain gcn5, hits give low values 0.997 | locus YHR013C, strain ard1, hits give low values 0.92 | locus YHR027C, strain rpn1, hits give low values 0.965 | locus YHR030C, strain SLT2, hits give low values 0.99 and 0.957 | locus YHR079C, strain IRE1 (second series), hits give low values 0.986 | locus YHR079C, strain IRE1, hits give low values 0.959 | locus YHR094C, strain hxt1, hits give low values 0.987 | locus YHR129C, strain ARP1, hits give low values 0.988 | locus YHR142W, strain chs7, hits give low values 0.951 | locus YHR200W, strain rpn10, hits give low values 0.987 | locus YIL066C, strain RNR3, hits give low values 0.984 | locus YIL073C, strain SPO22, hits give low values 0.954 | locus YIL125W, strain kgd1, hits give low values 0.988 | locus YIR030C, strain dcg1, hits give low values 0.992 | locus YJL092W, strain hpr5, hits give low values 0.978 | locus YJL095W, strain BCK1 (second series), hits give low values 0.969 | locus YJL095W, strain BCK1, hits give low values 1.02 and 0.969 | locus YJL115W, strain asf1, hits give low values 0.947 | locus YJL129C, strain trk1, hits give low values 0.911 | locus YJL134W, strain LCB3, hits give low values 0.993 | locus YJL154C, strain vps35, hits give low values 0.976 | locus YJL164C, strain tpk1, hits give low values 0.983 | locus YJL166W, strain qcr8, hits give low values 0.998 | locus YJL168C, strain set2, hits give low values 1 | locus YJL187C, strain SWE1 (second series), hits give low values 1.01
